In PubChem BioAssay (NCATS):
Values without a mark were called inactive. Results filed as inconclusive are left out. Entries that show only a call come without a potency. Calls of active or inactive are those of the source. Unless noted, the call rests on the fitted dose curve; in most records, active means well fitted inhibition curve with a large enough effect; inconclusive means small, poorly fitted or top-dose-only effect; inactive means no such curve, though single readings can be large or run the other way.

Tests used:
[1] = biological target: Cytochrome P450 1A2 (Homo sapiens) (UniProt P05177); assay: p450-cyp1a2 (AID 410; calls by dose curve; further: potency means the concentration at half of the fitted maximal effect)
Sequence of Cytochrome P450 1A2 (Homo sapiens) (P05177 whole entry, looked up): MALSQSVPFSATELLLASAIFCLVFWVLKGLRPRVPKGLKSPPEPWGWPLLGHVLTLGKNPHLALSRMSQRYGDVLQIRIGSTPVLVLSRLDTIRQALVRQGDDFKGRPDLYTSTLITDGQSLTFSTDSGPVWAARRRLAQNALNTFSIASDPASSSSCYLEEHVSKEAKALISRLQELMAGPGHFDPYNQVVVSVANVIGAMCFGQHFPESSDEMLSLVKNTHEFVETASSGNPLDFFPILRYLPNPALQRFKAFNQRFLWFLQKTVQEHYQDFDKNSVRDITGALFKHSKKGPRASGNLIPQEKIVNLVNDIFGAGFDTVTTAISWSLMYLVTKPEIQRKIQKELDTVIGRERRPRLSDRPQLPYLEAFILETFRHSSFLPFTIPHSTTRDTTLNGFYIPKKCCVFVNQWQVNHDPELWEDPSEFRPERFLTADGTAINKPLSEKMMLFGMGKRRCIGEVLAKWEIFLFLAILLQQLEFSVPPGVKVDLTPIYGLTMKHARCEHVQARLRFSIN
Procedure, shortened: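 20nM CYP1A2, 100uM Luciferin-ME (=Km), 100mM KPO4; cpd 10 min RT; +NADPH regen, 60 min RT; stop/detect 20 min; luminescence. Normalized to furafylline 57 uM = full inhibition.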

[2] = biological target: Mitogen-activated protein kinase 10 (Mus musculus) (UniProt Q61831); assay: JNK3 AlphaScreen Assay (AID 530; active means well fitted curve in either direction with a large enough effect, not every such curve was filed as active;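 further: kinase came from lysate of stimulated human HepG2 cells; signal reports phosphorylation of biotinylated GST-cJun 1-79 at Ser73 with 10 µM ATP; series mostly up to about 57 µM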)
Procedure, shortened: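 Biotinylated GST-cJun(1-79) served as substrate for JNK3 in HepG2 lysates stimulated with IL-1beta and TNF-alpha. ATP was 10 uM final, pH 7.6. Ser73 phosphorylation was quantified by AlphaScreen (680 nm excitation).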

[3] = biological target: Glucocorticoid receptor (Homo sapiens) (UniProt P04150); assay: GR-EFC Redistribution (AID 451; calls by dose curve; further: potency means the concentration at half of the fitted maximal effect); details: CHO-K1 GR-EFC translocation, beta-gal luminescence, 2 h
Sequence of Glucocorticoid receptor (Homo sapiens) (P04150 whole entry, looked up, the tested form may be a part): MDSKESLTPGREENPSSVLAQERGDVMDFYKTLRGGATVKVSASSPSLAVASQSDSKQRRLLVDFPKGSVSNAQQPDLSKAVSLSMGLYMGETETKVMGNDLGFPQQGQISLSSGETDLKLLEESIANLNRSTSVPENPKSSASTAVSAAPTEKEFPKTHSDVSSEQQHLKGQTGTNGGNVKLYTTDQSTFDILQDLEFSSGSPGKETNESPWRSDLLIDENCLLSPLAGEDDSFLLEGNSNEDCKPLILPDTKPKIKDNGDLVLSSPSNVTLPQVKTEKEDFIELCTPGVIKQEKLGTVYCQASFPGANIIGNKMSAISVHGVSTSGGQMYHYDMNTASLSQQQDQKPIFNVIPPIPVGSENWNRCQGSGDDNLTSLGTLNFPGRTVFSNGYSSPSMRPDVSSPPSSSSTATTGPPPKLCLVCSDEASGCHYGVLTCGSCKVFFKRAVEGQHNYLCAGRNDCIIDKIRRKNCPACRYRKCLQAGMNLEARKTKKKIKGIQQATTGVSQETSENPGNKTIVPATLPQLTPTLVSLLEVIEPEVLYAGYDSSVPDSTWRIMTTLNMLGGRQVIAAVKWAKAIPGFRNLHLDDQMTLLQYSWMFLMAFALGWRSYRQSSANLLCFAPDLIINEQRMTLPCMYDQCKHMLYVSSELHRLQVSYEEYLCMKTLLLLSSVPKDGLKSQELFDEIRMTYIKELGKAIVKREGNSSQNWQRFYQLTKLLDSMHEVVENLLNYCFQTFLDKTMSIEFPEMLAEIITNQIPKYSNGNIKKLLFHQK
Procedure, shortened: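 CHO-K1 cells stably expressing nuclear-localized β-gal enzyme acceptor and GR fused C-terminally to the enzyme donor fragment; ligand-driven nuclear translocation restores β-gal by complementation. Compounds titrated up to 46 uM final, 2 h at 37 °C; luminescence read.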

[4] = biological target: 3',5'-cyclic-AMP phosphodiesterase 4B (Homo sapiens) (UniProt Q07343); assay: qHTS Assay for Inhibitors of PDE-IV (AID 607; active means well fitted activation curve with a large enough effect in the main read-out, with a control signal flat, not every such curve was filed as active)
Sequence of 3',5'-cyclic-AMP phosphodiesterase 4B (Homo sapiens) (Q07343 whole entry, looked up): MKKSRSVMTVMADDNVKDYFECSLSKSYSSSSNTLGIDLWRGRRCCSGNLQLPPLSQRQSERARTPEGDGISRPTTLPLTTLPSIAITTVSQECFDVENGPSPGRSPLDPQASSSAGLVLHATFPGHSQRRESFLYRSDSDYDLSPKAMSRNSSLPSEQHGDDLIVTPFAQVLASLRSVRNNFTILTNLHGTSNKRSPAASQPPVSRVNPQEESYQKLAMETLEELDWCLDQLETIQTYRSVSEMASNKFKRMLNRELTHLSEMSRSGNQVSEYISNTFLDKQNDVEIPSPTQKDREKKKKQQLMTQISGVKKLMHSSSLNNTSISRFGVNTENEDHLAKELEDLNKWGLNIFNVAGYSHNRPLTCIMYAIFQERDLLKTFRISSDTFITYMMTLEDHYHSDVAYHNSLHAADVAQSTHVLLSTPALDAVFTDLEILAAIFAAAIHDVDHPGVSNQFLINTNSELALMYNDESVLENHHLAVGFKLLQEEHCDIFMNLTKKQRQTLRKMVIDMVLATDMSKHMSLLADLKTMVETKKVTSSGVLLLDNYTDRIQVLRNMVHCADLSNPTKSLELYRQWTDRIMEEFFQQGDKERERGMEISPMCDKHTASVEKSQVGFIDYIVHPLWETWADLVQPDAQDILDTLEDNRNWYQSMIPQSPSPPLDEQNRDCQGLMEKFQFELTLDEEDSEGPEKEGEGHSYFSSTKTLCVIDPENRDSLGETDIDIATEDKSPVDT
Procedure, shortened: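 ACTOne HEK293 cells carry a modified cAMP-gated CNG channel and express endogenous PDE4; plated 1000 cells/well, compounds up to 22.9 uM final. Membrane-potential dye fluorescence (ex 535/em 590) was read; parental cells received 10 uM forskolin + 100 uM RO 20-1724.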

[5] = biological target: Cytochrome P450 2D6 (Homo sapiens) (UniProt P10635); assay: qHTS Assay for Inhibitors and Substrates of Cytochrome P450 2D6 (AID 891); further: nearly all actives have a fitted effect of over 60% in size; further: potency means the concentration at half of the fitted maximal effect
Sequence of Cytochrome P450 2D6 (Homo sapiens) (P10635 whole entry, looked up): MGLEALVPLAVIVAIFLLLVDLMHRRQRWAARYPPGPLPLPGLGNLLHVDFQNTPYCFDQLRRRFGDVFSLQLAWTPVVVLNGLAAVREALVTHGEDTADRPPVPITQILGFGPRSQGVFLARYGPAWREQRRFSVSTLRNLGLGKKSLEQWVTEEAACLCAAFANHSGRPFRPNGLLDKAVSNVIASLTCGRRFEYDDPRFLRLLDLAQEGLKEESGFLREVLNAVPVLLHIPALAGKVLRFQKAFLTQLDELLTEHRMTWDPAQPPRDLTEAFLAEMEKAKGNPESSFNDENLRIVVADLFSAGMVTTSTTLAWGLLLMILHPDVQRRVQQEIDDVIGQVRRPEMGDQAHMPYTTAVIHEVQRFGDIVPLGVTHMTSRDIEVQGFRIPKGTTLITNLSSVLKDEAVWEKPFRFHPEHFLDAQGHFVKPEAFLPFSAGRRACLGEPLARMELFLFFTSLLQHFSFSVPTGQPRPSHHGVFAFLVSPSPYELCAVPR
Procedure, shortened: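 Luminescent read-out of luciferin formed by 5 nM human CYP2D6 demethylating 30 uM Luciferin-ME EGE (Km level) over 60 min at room temperature after NADPH regeneration addition. Data normalized to full inhibition by 1.43 uM quinidine.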

[6] = biological target: Cytochrome P450 2C19 (Homo sapiens) (UniProt P33261); assay: qHTS Assay for Inhibitors and Substrates of Cytochrome P450 2C19 (AID 899); further: nearly all actives have a fitted effect of over 60% in size; further: potency means the concentration at half of the fitted maximal effect
Sequence of Cytochrome P450 2C19 (Homo sapiens) (P33261 whole entry, looked up): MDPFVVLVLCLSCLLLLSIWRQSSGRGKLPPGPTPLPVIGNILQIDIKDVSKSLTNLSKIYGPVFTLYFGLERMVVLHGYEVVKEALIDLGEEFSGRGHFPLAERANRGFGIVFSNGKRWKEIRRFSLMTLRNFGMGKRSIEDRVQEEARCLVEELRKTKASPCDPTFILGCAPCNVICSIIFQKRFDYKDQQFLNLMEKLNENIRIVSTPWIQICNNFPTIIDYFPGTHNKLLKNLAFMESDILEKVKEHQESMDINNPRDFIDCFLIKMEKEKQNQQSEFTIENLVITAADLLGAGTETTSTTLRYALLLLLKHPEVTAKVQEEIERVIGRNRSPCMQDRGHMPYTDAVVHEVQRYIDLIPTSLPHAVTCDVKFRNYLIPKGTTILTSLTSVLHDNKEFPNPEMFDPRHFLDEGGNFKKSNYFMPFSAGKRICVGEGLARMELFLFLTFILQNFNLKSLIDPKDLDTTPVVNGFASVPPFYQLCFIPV
Procedure, shortened: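 In 50mM KPO4, the reaction held 5nM enzyme and KM-level (10uM) Luciferin-H EGE; it ran 60 min at 37C after NADPH regeneration and a 10 min compound preincubation. Luminescence values were scaled to 57uM ketoconazole as complete inhibition.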

[7] = biological target: Cytochrome P450 2C9 (Homo sapiens) (UniProt P11712); assay: qHTS Assay for Inhibitors and Substrates of Cytochrome P450 2C9 (AID 883); further: nearly all actives have a fitted effect of over 60% in size
Sequence of Cytochrome P450 2C9 (Homo sapiens) (P11712 whole entry, looked up): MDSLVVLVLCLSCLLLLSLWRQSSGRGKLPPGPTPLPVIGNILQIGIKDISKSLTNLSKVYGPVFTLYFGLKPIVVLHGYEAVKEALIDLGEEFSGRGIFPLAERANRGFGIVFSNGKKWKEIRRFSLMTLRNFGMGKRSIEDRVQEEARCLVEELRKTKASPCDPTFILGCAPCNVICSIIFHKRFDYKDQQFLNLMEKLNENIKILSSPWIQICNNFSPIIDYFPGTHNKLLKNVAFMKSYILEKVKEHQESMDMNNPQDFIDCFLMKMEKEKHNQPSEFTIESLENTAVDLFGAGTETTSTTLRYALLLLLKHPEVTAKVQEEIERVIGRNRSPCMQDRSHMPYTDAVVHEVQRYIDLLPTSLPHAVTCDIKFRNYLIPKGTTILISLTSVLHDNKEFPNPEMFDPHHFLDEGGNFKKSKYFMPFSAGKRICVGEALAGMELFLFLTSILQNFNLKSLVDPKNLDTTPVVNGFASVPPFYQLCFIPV
Procedure, shortened: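 CYP2C9 deoxyluciferin hydroxylation, 37C, 60 min with NADPH regeneration; 10nM enzyme, 100uM Luciferin-H (KM). Glo detection reagent stopped reaction; luminescence normalized to sulphaphenazole (57uM) full inhibition.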

Compound	Potency [1]	Potency [2]	Potency [3] [µM]	Potency [4]	Potency [5]	Potency [6]	Potency [7]
CC(C)(C)C(=O)NC(c1ccc(Cl)cc1)[C@]1(C)C[C@H]1C1CCCCC1 (some centres not stated)	inactive	inactive	–	–	–	–	–
NCCC[C@@H](CC(=O)N[C@@H]1CCCC[C@H]1C(=O)N[C@H](CC(=O)N[C@@H](CCC(=O)O)CC(=O)O)Cc1c[nH]c2ccccc12)NC(=O)C[C@H](CO)NC(=O)[C@@H]1CCCC[C@H]1N	inactive	inactive	> 46	inactive	inactive	inactive	–
CC(C)C[C@@H](CC(=O)N[C@@H](CCC(=O)O)CC(=O)O)NC(=O)[C@@H]1CCCC[C@H]1NC(=O)C[C@@H](NC(=O)C[C@H](Cc1c[nH]c2ccccc12)NC(=O)[C@@H]1CCCC[C@H]1N)C(C)C	inactive	–	> 46	inactive	inactive	inactive	inactive
CC(C)[C@@H](CC(=O)N[C@@H]1CCNC[C@H]1C(=O)N[C@H](CC(=O)N[C@@H](CCC(=O)O)CC(=O)O)Cc1ccccc1)NC(=O)C[C@H](CO)NC(=O)[C@@H]1CNCC[C@H]1N	inactive	–	> 46	inactive	inactive	–	–
CC(C)C[C@@H](CC(=O)N[C@@H](CCC(=O)O)CC(=O)O)NC(=O)[C@@H]1CNCC[C@H]1NC(=O)C[C@@H](NC(=O)C[C@H](Cc1c[nH]c2ccccc12)NC(=O)[C@@H]1CCCC[C@H]1N)C(C)C	inactive	–	> 46	inactive	inactive	inactive	inactive
CC(C)[C@@H](CC(=O)N[C@@H]1CCCC[C@H]1C(=O)N[C@H](CC(=O)N[C@@H](CCC(=O)O)CC(=O)O)Cc1c[nH]c2ccccc12)NC(=O)C[C@H](Cc1c[nH]c2ccccc12)NC(=O)[C@@H]1CNCC[C@H]1N	inactive	–	> 46	inactive	inactive	inactive	inactive
CC(C)C[C@@H](CC(=O)N[C@@H](CCC(=O)O)CC(=O)O)NC(=O)[C@@H]1CCCC[C@H]1NC(=O)C[C@H](CCCN)NC(=O)C[C@H](CO)NC(=O)[C@@H]1CCCC[C@H]1N	inactive	–	> 46	inactive	inactive	inactive	inactive
CC(C)C[C@@H](CC(=O)N[C@@H](CCCN)CC(=O)N[C@@H]1CCCC[C@H]1C(=O)N[C@H](CC(=O)N[C@@H](CCC(=O)O)CC(=O)O)CC(C)C)NC(=O)[C@@H]1CCCC[C@H]1N	inactive	–	> 46	inactive	inactive	inactive	inactive
CC(C)[C@@H](CC(=O)N[C@@H]1CCNC[C@H]1C(=O)N[C@H](CC(=O)N[C@@H](CCC(=O)O)CC(=O)O)Cc1c[nH]c2ccccc12)NC(=O)C[C@H](Cc1c[nH]c2ccccc12)NC(=O)[C@@H]1CNCC[C@H]1N	inactive	–	> 46	inactive	inactive	inactive	inactive
CCC/C=C(\CCC)C(NC(=O)Oc1ccc(F)cc1)c1ccc(C(=O)OC)cc1 (configuration not stated)	inactive	inactive	–	–	–	–	–
Clc1ccc(CO[C@@H](Cn2ccnc2)c2ccc(Cl)cc2Cl)cc1	0.1 µM (active)	–	> 20.6	–	0.199 µM (active)	0.0631 µM (active)	–
NCCC[C@@H](CC(=O)N[C@@H]1CCNC[C@H]1C(=O)N[C@H](CC(=O)N[C@@H](CCC(=O)O)CC(=O)O)Cc1c[nH]c2ccccc12)NC(=O)C[C@H](Cc1ccccc1)NC(=O)[C@@H]1CNCC[C@H]1N	31.6 µM (active)	–	> 46	inactive	inactive	inactive	inactive
CC(C)C[C@@H](CC(=O)N[C@@H](CCC(=O)O)CC(=O)O)NC(=O)[C@@H]1CNCC[C@H]1NC(=O)C[C@@H](NC(=O)C[C@H](CO)NC(=O)[C@@H]1CNCC[C@H]1N)C(C)C	inactive	–	> 46	inactive	inactive	inactive	–
NCCC[C@@H](CC(=O)N[C@@H]1CCCC[C@H]1C(=O)N[C@H](CC(=O)N[C@@H](CCC(=O)O)CC(=O)O)Cc1c[nH]c2ccccc12)NC(=O)C[C@H](CO)NC(=O)[C@@H]1CNCC[C@H]1N	inactive	–	> 46	inactive	–	inactive	–
CC(C)C[C@@H](CC(=O)N[C@@H](CCCN)CC(=O)N[C@@H]1CCNC[C@H]1C(=O)N[C@H](CC(=O)N[C@@H](CCC(=O)O)CC(=O)O)Cc1c[nH]c2ccccc12)NC(=O)[C@@H]1CNCC[C@H]1N	inactive	–	> 46	inactive	inactive	inactive	inactive
CC(C)C[C@@H](CC(=O)N[C@@H](CCCN)CC(=O)N[C@@H]1CCCC[C@H]1C(=O)N[C@H](CC(=O)N[C@@H](CCC(=O)O)CC(=O)O)Cc1c[nH]c2ccccc12)NC(=O)[C@@H]1CCCC[C@H]1N	inactive	–	> 46	inactive	inactive	inactive	–
CC(C)[C@@H](CC(=O)N[C@@H]1CCNC[C@H]1C(=O)N[C@H](CC(=O)N[C@@H](CCC(=O)O)CC(=O)O)Cc1c[nH]c2ccccc12)NC(=O)C[C@H](CO)NC(=O)[C@@H]1CNCC[C@H]1N	inactive	–	> 46	inactive	inactive	inactive	–
CC(C)C[C@@H](CC(=O)N[C@@H](CCC(=O)O)CC(=O)O)NC(=O)[C@@H]1CCCC[C@H]1NC(=O)C[C@H](CCCN)NC(=O)C[C@H](CO)NC(=O)[C@@H]1CNCC[C@H]1N	inactive	inactive	> 46	inactive	inactive	inactive	–
CC(C)[C@@H](CC(=O)N[C@@H]1CCCC[C@H]1C(=O)N[C@H](CC(=O)N[C@@H](CCC(=O)O)CC(=O)O)Cc1ccccc1)NC(=O)C[C@H](CO)NC(=O)[C@@H]1CCCC[C@H]1N	inactive	inactive	> 46	inactive	inactive	–	–
CC(C)C[C@@H](CC(=O)N[C@@H](CCC(=O)O)CC(=O)O)NC(=O)[C@@H]1CCCC[C@H]1NC(=O)C[C@@H](NC(=O)C[C@H](CO)NC(=O)[C@@H]1CNCC[C@H]1N)C(C)C	inactive	inactive	> 46	inactive	inactive	inactive	–
